Data: PubChem BioAssay AID1963822 (ICCB-Longwood Screening Facility, Harvard Medical School, 2024)
In all, about 55,000 compounds went through this assay and about 90 (0.2%) were called active. The rule behind the calls is not given here. The full list was thinned out, with actives kept by preference.

Assay: anaerobic choline-dependent bacterial growth inhibition – minimal medium, absorbance (AID 1963822)
Details: Gram-negative bacterium anaerobic choline minimal medium
[1] = measured here: choline growth z-score, timepoint 1, stronger effect = lower value

COCc1cc(C)nc2sc3c(c12)NC(C)N(c1ccc(C)cc1)C3=O (stereo not drawn)
z-score (stronger effect = lower value): -0.14 (inactive) | z-score [1]: -1.91

CCCN(CCC)CCNc1cc(C)nc2c(-c3ccccc3OC)c(C)nn12
z-score (stronger effect = lower value): 1.1 (inactive) | z-score [1]: -0.02

CCC(=O)NCCc1nc2cc(NC(=O)C3CCCCC3)ccc2n1C
z-score (stronger effect = lower value): -0.79 (inactive) | z-score [1]: -0.11

c1ccc(CCNc2c3c(nc4nncn24)CCC3)cc1
z-score (stronger effect = lower value): 0.56 (inactive) | z-score [1]: 0.78

O=C(CCc1nc(CSc2nnc(-c3ccccc3)o2)no1)Nc1ccc(F)c(Cl)c1
z-score (stronger effect = lower value): -0.29 (inactive) | z-score [1]: -0.24

CCOC(=O)c1cnc2c(-c3ccccc3)c(COc3ccccc3)nn2c1N
z-score (stronger effect = lower value): -0.05 (inactive) | z-score [1]: -0.12

CCN(CC)C(=O)CSc1nnc2c3ccccc3nc(-c3ccccc3)n12
z-score (stronger effect = lower value): 2.11 (inactive) | z-score [1]: 1.21

CCC(=O)Nc1cccc(-c2noc(C3CCCN(C(=O)c4ccc(F)cc4)C3)n2)c1 (stereo not drawn)
z-score (stronger effect = lower value): 0.07 (inactive) | z-score [1]: -0.16

CCCC[C@H](C)C[C@H](O)/C=C/[C@@H]1[C@@H](CCCCCCC(=O)O)[C@@H](O)C[C@H]1O
z-score (stronger effect = lower value): 0.5 (inactive) | z-score [1]: -0.78

CN(CCc1noc(-c2ccccc2Cl)n1)S(=O)(=O)c1cccc2nsnc12
z-score (stronger effect = lower value): 0.03 (inactive) | z-score [1]: -1.43

CCC(C)(C)NC(=O)CN(C)S(=O)(=O)c1cc2c(cc1Cl)NC(=O)CO2
z-score (stronger effect = lower value): 0.45 (inactive) | z-score [1]: -0.29

O=C1Nc2ccccc2Oc2cc(Cl)c(S(=O)(=O)N3CCCC3)cc21
z-score (stronger effect = lower value): 1.05 (inactive) | z-score [1]: -0.01

O=C(NCCc1cscn1)[C@H]1CSCN1C(=O)c1ccccc1
z-score (stronger effect = lower value): 0.46 (inactive) | z-score [1]: 0.42

COc1cc(OC)cc(C(=O)Nc2nc(CC(=O)Nc3ccc(OC)c(OC)c3)cs2)c1
z-score (stronger effect = lower value): -0.43 (inactive) | z-score [1]: -0.34

COc1ccc2nc(-n3nc(C)c4c3NC(=O)CC4c3ccsc3)sc2c1 (stereo not drawn)
z-score (stronger effect = lower value): -2.13 (active) | z-score [1]: -0.51

COc1cc2[nH]c(=O)n(CCCC(=O)NCCCN3CCN(c4cccc(Cl)c4)CC3)c(=O)c2cc1OC
z-score (stronger effect = lower value): -0.27 (inactive) | z-score [1]: 0.11

COc1cccc(N2C(=O)c3cc(C)nn3CC2(C)C(=O)NCc2ccccc2)c1 (stereo not drawn)
z-score (stronger effect = lower value): 0.09 (inactive) | z-score [1]: -0.96

COc1ccc(NC(=O)C2CCN(C(=O)c3ccc(-c4noc(C)n4)cc3)CC2)cc1OC
z-score (stronger effect = lower value): 0.58 (inactive) | z-score [1]: -0.71

O=C(Cn1cccc1-c1nc(-c2ccc(Cl)cc2)cs1)NCc1ccc2c(c1)OCO2
z-score (stronger effect = lower value): 0.32 (inactive) | z-score [1]: -0.44

CCOc1ccc(NC(=O)Nc2ccc(-c3cc4cc(Cl)ccc4[nH]3)cc2)cc1
z-score (stronger effect = lower value): -0.97 (inactive) | z-score [1]: -1.43

Cc1ccc(C(C)C)c(OC(C)C(=O)Nc2onc3c2CCCC3)c1 (stereo not drawn)
z-score (stronger effect = lower value): -0.74 (inactive) | z-score [1]: -0.51

Cn1c(=O)c2[nH]c(-c3ccncc3)nc2n(C)c1=O
z-score (stronger effect = lower value): -1.62 (inactive) | z-score [1]: -1.51

O=C(Nc1ccccc1F)C1CC(=O)N(CCc2c[nH]c3ccc(F)cc23)C1 (stereo not drawn)
z-score (stronger effect = lower value): -0.07 (inactive) | z-score [1]: 0.17

CC(=O)Nc1ccc(S(=O)(=O)N2CCN(Cc3nc4cccnc4n3-c3ccc(C)cc3)CC2)cc1
z-score (stronger effect = lower value): 0.91 (inactive) | z-score [1]: -0.17

CC(C)NC(=O)N1CCCC(c2cccc(C(=O)NCc3ccc(Cl)cc3)c2)C1 (stereo not drawn)
z-score (stronger effect = lower value): 0.72 (inactive) | z-score [1]: 0.1

O=C(c1nnc(-c2ccc(S(=O)(=O)N3CCCC3)cc2)o1)N1CCCC1
z-score (stronger effect = lower value): 0.25 (inactive) | z-score [1]: 0.12

COc1ccc(-c2noc(-c3ccc[nH]c3=O)n2)cc1OC
z-score (stronger effect = lower value): 1.32 (inactive) | z-score [1]: 1.18

Cc1nc(Nc2ccccc2)nc2c1C(=O)CC(C)C2 (stereo not drawn)
z-score (stronger effect = lower value): 0.7 (inactive) | z-score [1]: 0.46

CCN1CCN(C(=O)c2cc(C)n(CCN3CCCC3)c2C)CC1
z-score (stronger effect = lower value): -1.12 (inactive) | z-score [1]: -1.13

COc1cc(C2Nc3c(C)cc(C)cc3[C@H]3OCC[C@@H]23)cc(Br)c1OC (stereo partly drawn)
z-score (stronger effect = lower value): 0.49 (inactive) | z-score [1]: 0.1

CCOc1ccc(NC(=O)Nc2ccc(Cn3cnc(-c4nc(-c5ccc(Cl)cc5)no4)c3)cc2)cc1
z-score (stronger effect = lower value): 0.25 (inactive) | z-score [1]: 0.58

CCOc1ccc(S(=O)(=O)NC(C)C)cc1-c1nc(C)no1
z-score (stronger effect = lower value): 0.37 (inactive) | z-score [1]: -1.19

Cc1noc(-c2cccnc2N2CCN(C(c3ccccc3)c3ccccc3)CC2)n1
z-score (stronger effect = lower value): 0.85 (inactive) | z-score [1]: 0.28

CCc1nc2ccccc2c(=O)n1Cc1noc(CN2C(=O)COc3ccccc32)n1
z-score (stronger effect = lower value): 0.03 (inactive) | z-score [1]: 0.5

Cc1cc(C)c2nc(C)cc(C(=O)NC3CC3)c2c1
z-score (stronger effect = lower value): 1.05 (inactive) | z-score [1]: 0.53

Cc1ccc(/C=C/c2nc(-c3ccc4c(c3)[nH]c(=O)c(=O)n4C(C)C)no2)cc1
z-score (stronger effect = lower value): 0.12 (inactive) | z-score [1]: -0.05

Cc1ccc(-c2cc(C(=O)N3CCN(C)CC3)no2)cc1C
z-score (stronger effect = lower value): -2.15 (inactive) | z-score [1]: -1.67

Cc1cccc(C2C3=C(CC(c4ccccc4)CC3=O)Nc3onc(C)c32)c1 (stereo not drawn)
z-score (stronger effect = lower value): 1.84 (inactive) | z-score [1]: 1.45

CCC(=O)Nc1nc2cc(NC(=O)Nc3cccc(Cl)c3)ccc2s1
z-score (stronger effect = lower value): 0 (inactive) | z-score [1]: -0.84

O=C(O)c1c[nH]c2ccc(S(=O)(=O)NC3CCCCNC3=O)cc2c1=O (stereo not drawn)
z-score (stronger effect = lower value): 1.32 (inactive) | z-score [1]: 1.13

CCCCCC(=O)CC[C@H]1[C@H](O)CC(=O)[C@@H]1C/C=C\CCCC(=O)O
z-score (stronger effect = lower value): 0.71 (inactive) | z-score [1]: 1.09

O=C(Nc1ccc2c(c1)OCCO2)c1cccc(Oc2ccnc(-c3ccc(F)cc3)n2)c1
z-score (stronger effect = lower value): -0.1 (inactive) | z-score [1]: 0.77

COc1ccc(Cn2c(CCC(=O)Nc3cccc(C)c3C)nc3cccnc32)cc1
z-score (stronger effect = lower value): 0.59 (inactive) | z-score [1]: 0.56

CCOC(=O)c1cnn(CCOC(=O)COC)c1NC(=O)COC
z-score (stronger effect = lower value): 0.06 (inactive) | z-score [1]: 0.2

COc1ccc2nc(-n3nc(C)c4c3NC(=O)CC4c3ccc4c(c3)OCO4)sc2c1 (stereo not drawn)
z-score (stronger effect = lower value): 1.23 (inactive) | z-score [1]: 1.32

COC(=O)c1cnc(N(C)C2CCCCC2)c2ccccc12
z-score (stronger effect = lower value): 0.22 (inactive) | z-score [1]: -0.03

CN(CCCNC(=O)c1c2c(nc3ccccc13)C(=O)N(C1CCCCC1)C2)c1ccccc1
z-score (stronger effect = lower value): -0.07 (inactive) | z-score [1]: -1.59

CCN1CCN(C(=O)c2cc(N(C)S(=O)(=O)c3ccccc3)ccn2)CC1
z-score (stronger effect = lower value): 0.78 (inactive) | z-score [1]: 0.89

Cc1noc2c1C(c1ccc(Cl)cc1)C1=C(CC(c3ccc(O)cc3)CC1=O)N2 (stereo not drawn)
z-score (stronger effect = lower value): -1.06 (inactive) | z-score [1]: 0.58

Cc1ccc(-n2cc(C(=O)O)c3ccccc3c2=O)cc1
z-score (stronger effect = lower value): 1.03 (inactive) | z-score [1]: 0.91

CCCCC/C=C\C/C=C\CCCCCCCCCC(=O)O
z-score (stronger effect = lower value): -3.44 (active) | z-score [1]: -3.23

COc1cccc(-n2ccnc2SCc2nc(-c3ccccc3)no2)c1
z-score (stronger effect = lower value): 0.5 (inactive) | z-score [1]: 0.33

CCCCC[C@@](C)(O)/C=C/[C@H]1C=CC(=O)[C@@H]1C/C=C\CCCC(=O)O
z-score (stronger effect = lower value): -0.26 (inactive) | z-score [1]: 0.66

O=C(Cn1c(=O)c(=O)n(Cc2ccncc2)c2ncccc21)NCCN1CCCCC1
z-score (stronger effect = lower value): 1.65 (inactive) | z-score [1]: 0.64

COc1cc(OC)cc(N2C=C(C#N)S(=O)(=O)c3cc(F)ccc32)c1
z-score (stronger effect = lower value): 0.71 (inactive) | z-score [1]: 0.22

Cn1c(=O)n(C)c2cc(CNCC(O)c3ccccc3)ccc21 (stereo not drawn)
z-score (stronger effect = lower value): -0.37 (inactive) | z-score [1]: -0.32

CN1CCN(S(=O)(=O)c2ccc3c(c2)C(C)(C)CN3CC(=O)N2CCCC2)CC1
z-score (stronger effect = lower value): 1.07 (inactive) | z-score [1]: 0.91

O=S(=O)(c1ccccc1)c1ccc(N2CCN(c3ccccc3)CC2)nn1
z-score (stronger effect = lower value): -0.18 (inactive) | z-score [1]: -1.06

Cn1c(=O)oc2cc(S(=O)(=O)N3CCC4(CC3)Nc3cc(F)ccc3-n3cccc34)ccc21
z-score (stronger effect = lower value): -0.55 (inactive) | z-score [1]: 0.11

CC(C)CSc1nn(C)c2nc3c(c(=O)n12)C(C)(C)Cc1ccccc1-3
z-score (stronger effect = lower value): 0.12 (inactive) | z-score [1]: -0.98

Cc1ccc(C)c(Cn2cccc(S(=O)(=O)N3CCCC3)c2=O)c1
z-score (stronger effect = lower value): 1.03 (inactive) | z-score [1]: 0.96

Cc1ccc(OCc2nc3c4ccccc4ncn3n2)cc1
z-score (stronger effect = lower value): 0.29 (inactive) | z-score [1]: 0.48

CCOC(=O)CC1=CC(SCC(=O)c2cc(C)ccc2C)=Nc2ccccc2N1
z-score (stronger effect = lower value): 0.16 (inactive) | z-score [1]: 0.19

CCCCCCCC/C=C\CCCCCCCC(=O)OC[C@H](CO)OC(C)=O
z-score (stronger effect = lower value): 0.47 (inactive) | z-score [1]: 0.34

CCCN1C(=O)c2ccccc2Sc2cc(-c3noc(/C=C/c4ccccc4)n3)ccc21
z-score (stronger effect = lower value): -0.13 (inactive) | z-score [1]: 0.3

CCCCC(=O)Nc1cc(N2CCn3c(nc4ccccc43)C2)ccc1C
z-score (stronger effect = lower value): -0.54 (inactive) | z-score [1]: 0.09

Cc1cc(C)nc(SCCn2c(N3CCC(C)CC3)nc3c2c(=O)[nH]c(=O)n3C)n1
z-score (stronger effect = lower value): 0.25 (inactive) | z-score [1]: 0.24

Cc1nc(-c2csc(S(=O)(=O)NCc3ccccc3Cl)c2)sc1C
z-score (stronger effect = lower value): -0.96 (inactive) | z-score [1]: -0.18

CC(C)c1nnc(-c2cc3ccccc3n2CC(=O)N(C(C)C)C(C)C)o1
z-score (stronger effect = lower value): -0.44 (inactive) | z-score [1]: 0.05

CCOc1ccc(N(Cc2nc3nc(C)cc(C)n3n2)C(=O)CC(C)C)cc1
z-score (stronger effect = lower value): -0.89 (inactive) | z-score [1]: -1.11

CCOC(=O)c1ccc(NC(=O)CSc2nnc(NC(=O)NC3CCCCC3)s2)cc1
z-score (stronger effect = lower value): 0.1 (inactive) | z-score [1]: 0.31

O=C(CN1C(=O)CSc2ccc(S(=O)(=O)N3CCCC3)cc21)Nc1cccnc1
z-score (stronger effect = lower value): 0.64 (inactive) | z-score [1]: 0.19

O=S(=O)(c1ccccc1F)N1CCN(c2ncnc3c2nnn3-c2ccccc2)CC1
z-score (stronger effect = lower value): 1.03 (inactive) | z-score [1]: 0.86

CCN(CCCNC(=O)c1cccn2c(=O)c3ccccc3nc12)c1cccc(C)c1
z-score (stronger effect = lower value): 1.29 (inactive) | z-score [1]: 1.6

CCOc1ccc(N2CCCCn3c2nc2c3c(=O)n(CCC(C)C)c(=O)n2C)cc1
z-score (stronger effect = lower value): -0.58 (inactive) | z-score [1]: 0.29

CCN(CCCNC(=O)C1CCCN(C(=O)c2cccc(Cl)c2)C1)c1ccccc1 (stereo not drawn)
z-score (stronger effect = lower value): -1 (inactive) | z-score [1]: -1.29

COc1ccc(C2CC(c3c(O)n(C)c(=O)n(C)c3=O)=NN2)cc1 (stereo not drawn)
z-score (stronger effect = lower value): 0.56 (inactive) | z-score [1]: 0.56

O=C(NCCC1=CCCCC1)C1CCN(c2cc(-c3cccc(F)c3)ncn2)CC1
z-score (stronger effect = lower value): 1.01 (inactive) | z-score [1]: 0.77

COc1ccc(NC(=O)N2CCN(C)c3ncccc32)cc1
z-score (stronger effect = lower value): -0.52 (inactive) | z-score [1]: -1.12
